{"source": "paper PMC4336329", "about": "(PLoS ONE, 2015)", "note": "Hit rate of the full screen: of about 310,000 compounds, about 14,000 (4.5%) showed an effect of 50% or more. Effects have a minus sign here. The list comes from a sample in which strong results are over-represented; it also holds similar structures and randomly drawn compounds.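 Further: peak tail current of the secondary pulse compared with the same well before compound.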", "data": [{"biological_target": "human ether-à-go-go-related gene (hERG) potassium channel (human, UniProt Q12809)", "sequence (Q12809 whole entry, looked up)": "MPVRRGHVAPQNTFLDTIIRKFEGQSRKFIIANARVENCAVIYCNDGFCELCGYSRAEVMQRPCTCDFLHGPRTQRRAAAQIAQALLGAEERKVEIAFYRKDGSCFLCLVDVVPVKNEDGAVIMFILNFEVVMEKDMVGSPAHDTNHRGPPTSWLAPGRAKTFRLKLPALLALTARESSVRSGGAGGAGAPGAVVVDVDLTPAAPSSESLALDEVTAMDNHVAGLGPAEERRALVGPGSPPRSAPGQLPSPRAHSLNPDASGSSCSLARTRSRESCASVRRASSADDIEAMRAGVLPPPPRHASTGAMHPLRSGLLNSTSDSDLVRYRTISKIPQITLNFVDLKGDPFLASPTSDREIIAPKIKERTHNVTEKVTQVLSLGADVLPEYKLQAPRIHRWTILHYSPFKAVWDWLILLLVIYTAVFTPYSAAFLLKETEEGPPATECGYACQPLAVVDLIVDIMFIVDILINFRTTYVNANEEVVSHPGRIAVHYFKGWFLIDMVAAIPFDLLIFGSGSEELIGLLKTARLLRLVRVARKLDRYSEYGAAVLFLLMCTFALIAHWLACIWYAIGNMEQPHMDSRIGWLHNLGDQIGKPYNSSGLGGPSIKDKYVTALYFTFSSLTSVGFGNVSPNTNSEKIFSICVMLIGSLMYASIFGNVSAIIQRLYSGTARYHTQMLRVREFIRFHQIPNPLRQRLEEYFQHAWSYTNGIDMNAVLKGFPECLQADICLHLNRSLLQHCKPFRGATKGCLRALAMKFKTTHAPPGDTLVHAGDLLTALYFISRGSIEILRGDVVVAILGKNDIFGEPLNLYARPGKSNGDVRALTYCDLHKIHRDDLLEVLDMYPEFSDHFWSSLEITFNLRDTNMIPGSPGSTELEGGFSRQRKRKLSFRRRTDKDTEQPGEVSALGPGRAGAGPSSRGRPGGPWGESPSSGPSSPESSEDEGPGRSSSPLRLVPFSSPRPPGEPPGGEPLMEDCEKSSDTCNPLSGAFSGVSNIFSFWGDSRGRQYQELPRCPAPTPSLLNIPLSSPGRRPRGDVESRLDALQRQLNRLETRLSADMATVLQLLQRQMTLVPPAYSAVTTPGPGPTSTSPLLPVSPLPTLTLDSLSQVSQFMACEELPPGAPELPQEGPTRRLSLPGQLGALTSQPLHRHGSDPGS", "experiment": "primary screen, population patch clamp on CHO cells stably expressing hERG; higher = less effect of the substance", "units": {"hERG current change (%, negative = inhibition) at 10uM": "%"}, "values": [{"smiles": "COc1ccc(NC(=O)C2CCN(c3cnccn3)CC2)cc1OC", "hERG current change (%, negative = inhibition) at 10uM": 15.5}, {"smiles": "Cc1nc2nc(-c3ccc(F)cc3)cn2nc1C", "hERG current change (%, negative = inhibition) at 10uM": 7.58}, {"smiles": "N#CC1(c2ccccc2)CCC(NCCc2ccccc2)CC1.O=C(O)C(=O)O", "note": "(stereo not shown)", "hERG current change (%, negative = inhibition) at 10uM": -69.5}, {"smiles": "Br.CCCCC1CC(CSC(=N)N)OC1=O", "note": "(stereo not shown)", "hERG current change (%, negative = inhibition) at 10uM": -1.27}, {"smiles": "COc1cccc(CNC(=O)CCC2CCCN(C(=O)c3ccc(C)nc3)C2)c1", "note": "(stereo not shown)", "hERG current change (%, negative = inhibition) at 10uM": 9.47}, {"smiles": "Cc1ccccc1NC(=O)CSc1nc(N)c(C#N)cc1C#N", "hERG current change (%, negative = inhibition) at 10uM": 0.675}, {"smiles": "Cc1ccc2nc(N/C(=N/S(=O)(=O)c3cccs3)c3ccccc3Cl)sc2c1", "hERG current change (%, negative = inhibition) at 10uM": -7.11}, {"smiles": "Cc1cc(C(=O)NCc2ccco2)sc1C", "hERG current change (%, negative = inhibition) at 10uM": 16.2}, {"smiles": "Cc1ccc(S(=O)(=O)N2CCCCC2)cc1NC(=O)c1ccc2c(=O)n3c(nc2c1)CCCCC3", "hERG current change (%, negative = inhibition) at 10uM": -64.1}, {"smiles": "CC1CCN(C(=O)COC(=O)c2ccccc2NC(=O)c2ccco2)CC1", "hERG current change (%, negative = inhibition) at 10uM": -60.9}, {"smiles": "Cc1cc([N+](=O)[O-])nn1CC(=O)Nc1ccc(F)cc1", "hERG current change (%, negative = inhibition) at 10uM": 6.31}, {"smiles": "COc1ccc(OC)c(CN2CCC(CNC(=O)Nc3cccc(Cl)c3)CC2)c1", "hERG current change (%, negative = inhibition) at 10uM": -60.8}, {"smiles": "CN(Cc1ccccc1)C(=O)COC(=O)c1cc([N+](=O)[O-])ccc1N1CCOCC1", "hERG current change (%, negative = inhibition) at 10uM": -56.7}, {"smiles": "Cc1c(NS(=O)(=O)c2ccc(Br)cc2)c(=O)n(-c2ccccc2)n1C", "hERG current change (%, negative = inhibition) at 10uM": -6.03}, {"smiles": "Cc1ccc(C(=O)N(Cc2cccnc2)Cc2cc3cc(C)ccc3n3nnnc23)cc1", "hERG current change (%, negative = inhibition) at 10uM": -23.8}, {"smiles": "CCOC(=O)c1ccc(Cl)c(S(=O)(=O)N2CCCC2)c1", "hERG current change (%, negative = inhibition) at 10uM": 23.8}, {"smiles": "CN1CCN(c2nnc(-c3cccs3)c3ccccc23)CC1", "hERG current change (%, negative = inhibition) at 10uM": -53.9}, {"smiles": "O=C(Nc1ccccc1SCC1CSc2nc3ccccc3c(=O)n21)c1ccccc1Cl", "note": "(stereo not shown)", "hERG current change (%, negative = inhibition) at 10uM": -70.5}, {"smiles": "CC(=O)N1c2ccc(N=Cc3cc(Br)cc(Br)c3O)cc2CC1C", "note": "(stereo not shown)", "hERG current change (%, negative = inhibition) at 10uM": 2.6}, {"smiles": "COc1ccc(CCNC(=O)C(NS(=O)(=O)c2ccc3c(c2)CCN3C(C)=O)C(C)C)cc1OC", "note": "(stereo not shown)", "hERG current change (%, negative = inhibition) at 10uM": 25.1}, {"smiles": "Cc1ccccc1CNC(=O)Cn1cnc(S(=O)(=O)N2CCCC2)c1", "hERG current change (%, negative = inhibition) at 10uM": 6.06}, {"smiles": "O=C(Nc1cccnc1)c1c(O)c2c(n(Cc3ccccc3)c1=O)CCCC2", "hERG current change (%, negative = inhibition) at 10uM": 2.61}, {"smiles": "CCOC(=O)N1CCN(C(=O)CN(c2cccc(OC)c2)S(C)(=O)=O)CC1", "hERG current change (%, negative = inhibition) at 10uM": -5.17}, {"smiles": "O=C(c1ccc(=O)n(Cc2ccccc2)n1)N1CCN(C/C=C/c2ccccc2)CC1", "hERG current change (%, negative = inhibition) at 10uM": -51.9}, {"smiles": "O=C(NC1CC(=O)N(c2ccc(Cl)cc2)C1)C1CC1", "note": "(stereo not shown)", "hERG current change (%, negative = inhibition) at 10uM": -18.2}, {"smiles": "CCOC(=O)C1CCN(C(=O)c2sc3nc(-c4ccc(F)cc4)cn3c2C)CC1", "hERG current change (%, negative = inhibition) at 10uM": -60.5}, {"smiles": "COc1ccc(CCNC(=O)c2cc3c(=O)n4ccccc4nc3n(CCN3CCOCC3)c2=N)cc1", "hERG current change (%, negative = inhibition) at 10uM": -77.8}, {"smiles": "Cc1ccc(-n2nc3c(=O)n(C(C)C(=O)NCc4ccc5c(c4)OCO5)nc(C)c3c2C)cc1", "note": "(stereo not shown)", "hERG current change (%, negative = inhibition) at 10uM": 1.78}, {"smiles": "C=CCn1c(SC)nc2sc3c(c2c1=O)CCc1ccccc1-3", "hERG current change (%, negative = inhibition) at 10uM": 10.3}, {"smiles": "COc1ccc2c(c1OC)C(=O)N(c1nc(SC)n[nH]1)C2=O", "hERG current change (%, negative = inhibition) at 10uM": 18.3}, {"smiles": "Cc1nn(-c2ccc(Cl)cc2Cl)c(=O)c2ccccc12", "hERG current change (%, negative = inhibition) at 10uM": -11.3}, {"smiles": "CC(C)Cn1cnc2c1c(=O)n(C)c(=O)n2C", "hERG current change (%, negative = inhibition) at 10uM": 27.8}, {"smiles": "CCN(CC)c1ccc(S(=O)(=O)N2CCOCC2)cc1NC(=O)CN1CCN(Cc2ccccc2)CC1.Cl", "hERG current change (%, negative = inhibition) at 10uM": -45.7}, {"smiles": "COc1cccc(-c2nn(-c3ccc(F)cc3)cc2C(=O)NCC2CCCO2)c1", "note": "(stereo not shown)", "hERG current change (%, negative = inhibition) at 10uM": -49.7}, {"smiles": "Cc1ccc(CN2CCN(CC(=O)N/N=C/c3c[nH]c4ccccc34)CC2)cc1", "hERG current change (%, negative = inhibition) at 10uM": -36.3}, {"smiles": "CS(=O)(=O)Oc1ccc2c(c1)O/C(=C\\C=C\\c1ccccc1)C2=O", "hERG current change (%, negative = inhibition) at 10uM": 8.05}, {"smiles": "CC(C)c1ccccc1OCCCCCN1CCOCC1", "hERG current change (%, negative = inhibition) at 10uM": -13.5}, {"smiles": "COCc1nc2ccccc2n1Cc1cccc(C)c1", "hERG current change (%, negative = inhibition) at 10uM": -12.8}, {"smiles": "Cc1sc2ncnc(N3CCN(S(=O)(=O)c4ccc(Br)cc4)CC3)c2c1C", "hERG current change (%, negative = inhibition) at 10uM": -47.5}, {"smiles": "COc1cccc(NC(=O)c2oc3ccccc3c2NC(=O)c2ccc3c(c2)OCO3)c1", "hERG current change (%, negative = inhibition) at 10uM": 5.18}, {"smiles": "Cc1nc2c(-c3ccccc3)c(C)nn2c(C)c1CC(=O)O", "hERG current change (%, negative = inhibition) at 10uM": 5.02}, {"smiles": "CCOC(=O)N1C=CC=C[C@@H]2[C@@H](N3C(=O)c4ccccc4C3=O)C(=O)N21", "hERG current change (%, negative = inhibition) at 10uM": 0.941}, {"smiles": "O=C(Cc1ccccc1)N1CCN(C(=O)c2cccs2)CC1", "hERG current change (%, negative = inhibition) at 10uM": 6.2}]}]}
